Experimental data taken from PubChem BioAssay (NCATS).
Records with an inconclusive call do not appear. Unmarked numbers belong to inactive results. Calls of active or inactive are those of the source. The call rests on the fitted dose curve; in most records, active means well fitted cell-killing curve with a large enough effect; inconclusive means small, poorly fitted or top-dose-only effect; inactive means flat fitted curve, though single readings scatter.

Assay: Cell Viability - LYMP2-011 (AID 969);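 further: 0% = DMSO only and full inhibition = 92 µM tetraoctylammonium bromide; nearly all actives have a fitted effect of over 60% in size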
Settings: LYMP2-011 lymphoblastoid cells viability; series mostly up to 92.2 µM; viability change, negative = cytotoxic: at the top concentration
Source text: NIH Chemical Genomics Center [NCGC]
NIH Molecular Libraries Screening Centers Network [MLSCN]
National Institutes of Environmental Health Sciences [NIEHS]
National Toxicology Program [NTP]
We have developed a 1536-well cell-based assay for quantitative high throughput screening (qHTS) against a number of cell lines to determine in vitro cytotoxicity of small molecules. This particular assay uses a human lymphoblastoid cell line (LYMP2-011) purchased from Coriell Institute for Medical Research.
NCGC Assay Protocol Summary:
The CellTiter-Glo luminescent cell viability assay (Promega) is a homogeneous method to measure the number of viable cells in culture. The end point readout of this assay is based on quantitation of intracellular ATP, an indicator of metabolic activity, using the luciferase reaction. Luciferase catalyzes the oxidation of beetle Luciferin to oxyluciferin and light in the presence of ATP. The luminescent signal is proportional to amount of ATP present.
Using the CellTiter-Glo luminescent cell viability assay, the amount of cellular ATP was measured in the lymphoblastoid cell line with complete culture medium following compound treatment for 24 hours. The assay was performed in opaque white Kalypsys 1536-well plates. In the screen, tetraoctylammonium bromide was used as positive control. Library compounds were measured for their ability to cause acute toxicity in the cell line, as reflected by a decrease in intracellular ATP levels, in a concentration-dependent manner. […] AC50 values were determined from concentration-response data modeled with the standard Hill equation.
qHTS protocol for CellTiter Glo lymphoblastoid cellular assay
[Step] [Parameter] [Value] [Description]
1. Reagent; 5 uL; 2500 lymphoblastoid cells/well
2. Time; 5 hr; 37 C incubation
4. Controls; 23 nL; Tetraoctylammonium bromide 6.4pM to 92 uM
5. Time; 24 hr; 37 C incubation
6. Reagent; 5 uL; CellTiter Glo reagent
7. Time; 30 min; Room Temperature
8. Detection; Luminescence; Viewlux plate reader
Keywords: cell viability, cytotoxicity, lymphoblastoid cell line, luminescence, NTPHTS, NTPHTS_NCGC, NIEHS, DSSTox, MLSMR, MLSCN, NIH Roadmap, qHTS, NCGC

Question: Which “viability change, negative = cytotoxic” value does the source give for `Oc1ccc(Cl)cc1` here?
Answer: -4.73%

Question: For `C[C@]12CCC(=O)C=C1CC[C@@H]1[C@@H]2CC[C@@]2(C)[C@H]1CC[C@]2(C)O`, which “viability change, negative = cytotoxic” value is on record?
Answer: -13.7%

Question: With `Clc1ccc(C(c2ccc(Cl)cc2)C(Cl)(Cl)Cl)cc1` as the compound, how does the “viability change, negative = cytotoxic” value read?
Answer: -1.62%

Question: For `COC(=O)C(c1ccccc1)C1CCCCN1` (stereo not drawn), which “viability change, negative = cytotoxic” value is on record?
Answer: -17.2%

Question: Which “viability change, negative = cytotoxic” value does the source give for `COP(=S)(OC)Oc1ccc(SC)c(C)c1` here?
Answer: -4.34%

Question: For `O=P1(N(CCCl)CCCl)NCCCO1` (stereo not drawn), which “viability change, negative = cytotoxic” value is on record?
Answer: 0.671%

Question: For `C[C@]1(O)CC[C@H]2[C@@H]3CCC4=CC(=O)CC[C@]4(C)[C@@]3(F)[C@@H](O)C[C@@]21C`, which “viability change, negative = cytotoxic” value is on record?
Answer: -3.84%

Question: Which “viability change, negative = cytotoxic” value does the source give for `CN1C[C@H](C(=O)N[C@]2(C)O[C@@]3(O)[C@@H]4CCCN4C(=O)[C@H](Cc4ccccc4)N3C2=O)C=C2c3cccc4[nH]cc(c34)C[C@H]21` here?
Answer: -22.8%

Question: For `Nc1ccccc1`, which “viability change, negative = cytotoxic” value is on record?
Answer: -1.35%

Question: For `COc1cc(OC)c(OC)cc1C=O`, which “viability change, negative = cytotoxic” value is on record?
Answer: 3.91%

Question: For `CCC(C)(C)c1ccc(O)cc1`, which “viability change, negative = cytotoxic” value is on record?
Answer: 0.435%

Question: With `CCCC(C)(COC(N)=O)COC(N)=O` as the compound, how does the “viability change, negative = cytotoxic” value read?
Answer: 4.21%

Question: Which “viability change, negative = cytotoxic” value does the source give for `CCOC(=O)CC(SP(=S)(OC)OC)C(=O)OCC` (stereo not drawn) here?
Answer: 8.09%

Question: For `CC(C)c1cccc(C(C)C)c1O`, which “viability change, negative = cytotoxic” value is on record?
Answer: -1.34%

Question: For `C[C@]12CCC(=O)C=C1CC[C@@H]1[C@@H]2CC[C@]2(C)C(=O)CC[C@@H]12`, which outcome is on record?
Answer: inactive

Question: For `NCCc1ccc(O)cc1`, which “viability change, negative = cytotoxic” value is on record?
Answer: -1.59%

Question: For `CC(C)NC(C)C`, which “viability change, negative = cytotoxic” value is on record?
Answer: 1.58%

Question: With `Nc1ccccc1C(=O)O` as the compound, how does the “viability change, negative = cytotoxic” value read?
Answer: 0.273%
